Reference: the supplement of paper PMC9694430

Columns and labels:
Test in all cases: thermal shift delta Tm vs DMSO control; higher = stronger stabilization (binding)
Conditions in all cases: 12.5 µM; protein concentration 2 µM
LOC_OS01G01410-cb001 = test system: LOC_OS01G01410-cb001
Summary of the method: (§1)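 Thermal shift values come from differential scanning fluorimetry on purified rice kinase domains made in E. coli, with melting temperatures obtained from Boltzmann fits. Samples of 19.5 μl held 2 μM kinase, 100 mM potassium phosphate pH 7.5, 150 mM NaCl, 10% glycerol, 5 × SYPRO Orange and compound in DMSO, and were heated from 25°C to 95°C at 0.05°C/s. Each shift is a triplicate mean relative to the DMSO-only protein sample.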

LOC_OS01G02750-cb003 = test system: LOC_OS01G02750-cb003
Summary of the method: as §1

LOC_OS01G10900-cb004 = test system: LOC_OS01G10900-cb004
Summary of the method: as §1

LOC_OS01G13800-cb001 = test system: LOC_OS01G13800-cb001
Summary of the method: as §1

LOC_OS01G14860-cb001 = test system: LOC_OS01G14860-cb001
Summary of the method: as §1

LOC_OS01G21960-cb002 = test system: LOC_OS01G21960-cb002
Summary of the method: as §1

LOC_OS01G39600-cb002 = test system: LOC_OS01G39600-cb002
Summary of the method: as §1

LOC_OS01G48390-cb002 = test system: LOC_OS01G48390-cb002
Summary of the method: as §1

LOC_OS01G51400-cb002 = test system: LOC_OS01G51400-cb002
Summary of the method: as §1

LOC_OS01G52050-cb004 = test system: T1, LOC_OS01G52050-cb004
T1 sequence (whole entry): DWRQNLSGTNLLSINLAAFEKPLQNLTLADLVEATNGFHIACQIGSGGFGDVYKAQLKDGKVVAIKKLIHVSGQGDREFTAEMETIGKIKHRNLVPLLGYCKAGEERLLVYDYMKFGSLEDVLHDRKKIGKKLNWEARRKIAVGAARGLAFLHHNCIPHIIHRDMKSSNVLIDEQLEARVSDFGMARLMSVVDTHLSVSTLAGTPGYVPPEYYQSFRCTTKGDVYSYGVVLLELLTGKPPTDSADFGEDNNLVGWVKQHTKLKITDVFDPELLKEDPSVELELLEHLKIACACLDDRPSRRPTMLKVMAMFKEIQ
Summary of the method: as §1

LOC_OS01G57100-cb003 = test system: LOC_OS01G57100-cb003
Summary of the method: as §1

LOC_OS01G60330-cb001 = test system: LOC_OS01G60330-cb001
Summary of the method: as §1

LOC_OS01G60700-cb002 = test system: LOC_OS01G60700-cb002
Summary of the method: as §1

LOC_OS01G63280-cb003 = test system: LOC_OS01G63280-cb003
Summary of the method: as §1

LOC_OS01G67340-cb003 = test system: LOC_OS01G67340-cb003
Summary of the method: as §1

LOC_OS01G70970-cb002 = test system: LOC_OS01G70970-cb002
Summary of the method: as §1

LOC_OS02G07810-cb001 = test system: LOC_OS02G07810-cb001
Summary of the method: as §1

LOC_OS02G08530-cb003 = test system: LOC_OS02G08530-cb003
Summary of the method: as §1

LOC_OS02G14120-cb001 = test system: LOC_OS02G14120-cb001
Summary of the method: as §1

LOC_OS02G17970-cb001 = test system: LOC_OS02G17970-cb001
Summary of the method: as §1
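Further: purified Escherichia coli-expressed rice kinase domain construct.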

| Structure (SMILES) | thermal shift delta Tm (LOC_OS01G01410-cb001) [°C] | thermal shift delta Tm (LOC_OS01G02750-cb003) [°C] | thermal shift delta Tm (LOC_OS01G10900-cb004) [°C] | thermal shift delta Tm (LOC_OS01G13800-cb001) [°C] | thermal shift delta Tm (LOC_OS01G14860-cb001) [°C] | thermal shift delta Tm (LOC_OS01G21960-cb002) [°C] | thermal shift delta Tm (LOC_OS01G39600-cb002) [°C] | thermal shift delta Tm (LOC_OS01G48390-cb002) [°C] | thermal shift delta Tm (LOC_OS01G51400-cb002) [°C] | thermal shift delta Tm (LOC_OS01G52050-cb004) [°C] | thermal shift delta Tm (LOC_OS01G57100-cb003) [°C] | thermal shift delta Tm (LOC_OS01G60330-cb001) [°C] | thermal shift delta Tm (LOC_OS01G60700-cb002) [°C] | thermal shift delta Tm (LOC_OS01G63280-cb003) [°C] | thermal shift delta Tm (LOC_OS01G67340-cb003) [°C] | thermal shift delta Tm (LOC_OS01G70970-cb002) [°C] | thermal shift delta Tm (LOC_OS02G07810-cb001) [°C] | thermal shift delta Tm (LOC_OS02G08530-cb003) [°C] | thermal shift delta Tm (LOC_OS02G14120-cb001) [°C] | thermal shift delta Tm (LOC_OS02G17970-cb001) [°C] |
| --- | --- | --- | --- | --- | --- | --- | --- | --- | --- | --- | --- | --- | --- | --- | --- | --- | --- | --- | --- | --- |
| O=C1NC(=O)C(c2cnc3ccccn23)=C1c1cn2c3c(cc(F)cc13)CN(C(=O)N1CCCCC1)CC2 | 0.36 | 0.62 | 0.19 | 0.44 | 4.55 | 2.13 | 5.95 | 0.1 | 0.37 | 0.22 | 1.16 | 3.68 | 2.25 | 0.82 | 0.19 | 0.64 | 1.59 | 1.8 | 0.04 | 2.16 |
| CC(C)N(CCC(=O)c1ccc2ccccc2c1)Cc1ccccc1 | -0.06 | -5.16 | 1.63 | -1.25 | -0.01 | 0.24 | -2.79 | 0.53 | -0.18 | -7.43 | 1.6 | -0.95 | 1.89 | -2.65 | -0.6 | -5.39 | 0.33 | -1.55 | -2 | 5.17 |
| CN(C)C/C=C/C(=O)Nc1cc2c(Nc3ccc(F)c(Cl)c3)ncnc2cc1O[C@H]1CCOC1 [Afatinib (BIBW2992) Dimaleate] | 0.1 | 2.11 | 5.05 | 0.72 | 3.86 | 1.14 | 1.17 | 2.48 | 0.14 | 1.67 | 0.18 | 1.16 | 1.57 | 1 | 0.71 | -0.12 | 0.8 | 1.12 | 2.75 | 1.68 |
| C=CC(=O)Nc1cccc(Sc2nc(Nc3ccc(N4CCN(C)CC4)cc3)ncc2Cl)c1 | 3.81 | 1.58 | 5.27 | -0.1 | 1.89 | 0.88 | 6.99 | 7.06 | 1.43 | 4.22 | -1.98 | 1.15 | 0.75 | 0.45 | 0.87 | 7.21 | 0.82 | 2.38 | 6.55 | 0.58 |
| C=CC(=O)Nc1cccc(Nc2nc(Nc3ccc(Oc4ccnc(C(=O)NC)c4)cc3)ncc2F)c1 | 4.52 | 1.34 | 1.05 | 0.7 | 4.66 | 2.14 | 1.74 | 0.98 | 0.31 | 3.1 | 2.13 | 6.9 | 1.08 | 0.49 | 0.92 | 1.63 | 0.76 | 2.72 | 6.96 | 0.81 |
| CC[C@@H]1C(=O)N(C)c2cnc(Nc3ccc(C(=O)NC4CCN(C)CC4)cc3OC)nc2N1C1CCCC1 | 1.63 | -0.86 | -0.01 | -0.37 | -0.16 | 0.05 | 0.36 | -0.02 | -0.01 | 0.06 | 0.75 | 2.55 | 0.69 | -0.22 | -0.4 | 0.34 | 0.2 | 1.93 | 0.27 | 0.02 |
